Bioassay records deposited in PubChem BioAssay by The Scripps Research Institute Molecular Screening Center.
Compounds with a hit are over-represented: about 2.7% of the library has one in this group of screens.
TCR-CD3 inh – inhibitors of human TCR-CD3 interaction. 360,000 compounds, 0.37% hits. AID 651800. inhibition, % at 9.4 µM. TAMRA-labeled TCR probe fluorescence, biochemical; in the data active = inhibition above about 19%;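 note: recombinant mutant TCR 2C K166C tagged with TAMRA read by polarization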
PAFAH2 inh – inhibitors of human PAFAH2; Q99487; 340,000 compounds, 0.99% hits; AID 492956; recombinant PAFAH2, FP-rhodamine activity probe, fluorescence polarization; inhibition, % at 3.39 µM;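 active = inhibition above the mean over all tested compounds plus 3 SD, cut at about 30% in these data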;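 note: inhibitors block probe labeling of enzyme so polarization drops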
PAFAH1B3 FP inh – inhibitors of human PAFAH1B3; AID 492972; Q15102; 340,000 compounds, 0.28% hits; recombinant PAFAH1B3, FP-rhodamine probe, fluorescence polarization; inhibition, % at 3.39 µM;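 active = inhibition above the screen-wide average of all tested compounds plus 3 SD, cut at about 25% in these data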
Target sequence (Q15102 whole entry, looked up): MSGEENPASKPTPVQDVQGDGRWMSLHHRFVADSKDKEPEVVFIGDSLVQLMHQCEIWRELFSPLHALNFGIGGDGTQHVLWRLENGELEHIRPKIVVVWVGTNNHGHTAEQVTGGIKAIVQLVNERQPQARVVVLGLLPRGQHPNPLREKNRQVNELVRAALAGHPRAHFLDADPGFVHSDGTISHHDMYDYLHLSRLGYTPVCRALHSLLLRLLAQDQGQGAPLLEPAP
PAFAH1B2 inh – PAFAH1B2 (human) inhibition | P68402 | recombinant PAFAH1B2, FP-rhodamine activity probe, fluorescence polarization | inhibition, % at 3.39 µM | 340,000 compounds, 1.2% hits | AID 492953;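 active = inhibition above the mean of all tested compounds plus 3 SD, cut at about 24% in these data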
Target sequence (P68402 whole entry, looked up): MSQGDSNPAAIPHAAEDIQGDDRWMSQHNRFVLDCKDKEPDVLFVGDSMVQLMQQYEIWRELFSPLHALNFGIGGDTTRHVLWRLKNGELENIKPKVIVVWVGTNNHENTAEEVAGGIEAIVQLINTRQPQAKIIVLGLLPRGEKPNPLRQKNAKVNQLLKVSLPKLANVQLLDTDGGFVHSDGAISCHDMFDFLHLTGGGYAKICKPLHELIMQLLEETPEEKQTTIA
pPAFAH FP inh – pPAFAH (human) enzyme inhibition; 330,000 compounds, 1.5% hits; AID 463082; recombinant pPAFAH, FP-rhodamine probe fluorescence polarization; inhibition, % at 3.39 µM;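 active = inhibition above the mean inhibition across the screen plus 3 SD, cut at about 25% in these data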;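 note: inhibitors block binding of the rhodamine activity-based probe so polarization drops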
Each line names hits and unclear results; the compound was inactive in the other large screens.

Nc1nc(NCC(=O)O)nc(NCc2ccccc2)c1[N+](=O)[O-]	PAFAH1B2 inh 28
Cc1ccccc1NS(=O)(=O)c1ccc(C(=O)N2CCN(c3ccccn3)CC2)cc1	pPAFAH FP inh 26
Cc1cc(C(=O)N/N=C/c2cccc([N+](=O)[O-])c2)c2ccccc2n1	none
CC(C)(C)n1nc2c(c1NC(=O)c1ccc([N+](=O)[O-])cc1)CS(=O)(=O)C2	none
COc1ccccc1NS(=O)(=O)c1cc(NC(=O)Nc2ccc(Cl)cc2Cl)ccc1N1CCCCC1	pPAFAH FP inh 34
O=P(c1ccccc1)(c1ccccc1)c1ccc(O)cc1	none
CCCNS(=O)(=O)c1ccc(OCC(=O)N2CCCC2)cc1	none
Cc1ccc(-c2cc(C(=O)OCC(=O)N(C)C3CCS(=O)(=O)C3)c3ccccc3n2)o1 (stereo not given)	none
COc1ccc(C/C(=N\OC(C)=O)c2ccc(OC)cc2)cc1	PAFAH1B2 inh 29.5 (no result: TCR-CD3 inh)
CC[C@]12c3[nH]c4cc(CCC(=O)N(C)C)ccc4c3CCN1C(=O)[C@@H](CC(=O)NCCN1CCOCC1)C[C@@H]2C(=O)N1CCN(C(=O)c2ccco2)CC1	none
O=C(OCCOc1ccc(Br)cc1)c1ccc(Cl)nc1	PAFAH1B2 inh 26.1
Cc1c(NC(=O)CSc2ccc(Cl)cc2)cccc1-c1nc2ncccc2o1	PAFAH1B2 inh 25
O=C(COC(=O)c1cccc(F)c1)NCCC1=CCCCC1	none
O=C(O)c1ccccc1C(=O)NCCc1ccc(Cl)cc1	PAFAH1B2 inh 30
CCOc1cccc(=O)c2c(C)n(Cc3ccccc3)c(C)c12	pPAFAH FP inh 26.5
Fc1ccc(-c2cc(C(F)(F)C(F)F)[nH]n2)cc1	pPAFAH FP inh 25.2 (no result: PAFAH2 inh, PAFAH1B3 FP inh, PAFAH1B2 inh)
Cc1cc(-c2cccc([N+](=O)[O-])c2)nc2ccccc12	none
COCCn1c(-c2ccc(-c3ccc([N+](=O)[O-])cc3Br)o2)nc2c1c(=O)[nH]c(=O)n2CC(C)C	pPAFAH FP inh 29
COc1ccc(N(CC(=O)Nc2cc(C)ccc2C)S(=O)(=O)c2c(C)noc2C)cc1	none
CN(C)c1ccc(/C=C2\SC(N3CCCCC3)=NC2=O)cc1	pPAFAH FP inh 28
O=C(CCCCl)NC1=NN(c2ccccc2)C(=O)C1	none
CC1CCN(C(=O)COC(=O)c2ccc(Br)o2)CC1	none
N=c1c(S(=O)(=O)c2ccc(Cl)cc2)cc2c(=O)n3ccccc3nc2n1CCN1CCOCC1	PAFAH1B2 inh 37
Cc1ccc2nc(Cl)c(-c3ccccc3)cc2c1	pPAFAH FP inh 31 (no result: PAFAH2 inh, PAFAH1B3 FP inh, PAFAH1B2 inh)
CCOC(=O)c1c(C)[nH]c(C(=O)OCc2ccccc2F)c1C	pPAFAH FP inh 29.5
COc1ccc(CN2CCNC(=O)C2CC(=O)N2CCCN(C(C)=O)CC2)c(OC)c1 (stereo not given)	none
O=C(CC[C@H]1O[C@@H](n2ccc(=O)[nH]c2=O)[C@H](O)[C@@H]1O)N[C@H](Cc1ccccc1)C(=O)NCc1ccccc1	none (no result: PAFAH2 inh, PAFAH1B3 FP inh, PAFAH1B2 inh, pPAFAH FP inh)
Cn1c2ccccc2c2cc(/C=N/NC(=O)c3ccccc3F)ccc21	none
CCOc1cc(N(CC)CC)ccc1/C=C(/C#N)c1nc2ccccc2[nH]1	pPAFAH FP inh 26.8
Cc1ccc(NS(=O)(=O)c2ccc(N3C(=O)CCC3=O)cc2)cc1	none
CCCC1/C(=N/O)CC(c2ccccc2)NC1c1ccccc1 (stereo not given)	pPAFAH FP inh 26.6
C[C@@H]1C=CCCO[C@]12C(=O)N(Cc1ccccc1C(F)(F)F)c1cccc(Br)c12	none (no result: PAFAH2 inh, PAFAH1B3 FP inh, PAFAH1B2 inh, pPAFAH FP inh)
Cc1ccc(S(=O)(=O)N2CCC(=O)N(C(CO)Cc3ccccc3)CC2)cc1 (stereo not given)	PAFAH1B2 inh 24.4
CCCCCCc1nc2c(=O)[nH]c3ccccc3c2o1	none
O=C1N/C(=N\S(=O)(=O)Cc2ccccc2)S/C1=C/c1cc([N+](=O)[O-])ccc1O	PAFAH1B3 FP inh 39, PAFAH1B2 inh 29, pPAFAH FP inh 32
CC1(C(=O)NS(=O)(=O)c2ccccc2OC(F)(F)F)CCN1C(=O)c1ccccc1 (stereo not given)	none (no result: PAFAH2 inh, PAFAH1B3 FP inh, PAFAH1B2 inh, pPAFAH FP inh)
O=C(NCc1nnc2c(C(F)(F)F)cc(Cl)cn12)c1cccnc1	none
Cc1noc(C)c1CSCC(=O)Nc1ccccc1N1CCCCC1	PAFAH1B2 inh 29.5 (no result: TCR-CD3 inh)
CNS(=O)(=O)c1cccc(C(=O)OCC(=O)N2CC(C)OC(C)C2)c1 (stereo not given)	none
CCCCn1c(NS(=O)(=O)c2ccccc2)c(S(=O)(=O)c2ccc(C)cc2)c2nc3ccccc3nc21	PAFAH2 inh 57, PAFAH1B3 FP inh 66, PAFAH1B2 inh 36
CC(=O)Nc1ccc(C(=O)OCc2ccc(Br)cc2)cc1	PAFAH2 inh 34.1, PAFAH1B2 inh 26.5
COc1cccc(Nc2nc3ccccc3nc2NS(=O)(=O)c2cccs2)c1	pPAFAH FP inh 32.1
CN(C(=O)COC(=O)C1COc2ccccc2O1)C1(C#N)CCCCC1 (stereo not given)	none
COC(=O)C[C@@H]1C=C[C@@H](NC(=O)CN(C)C)[C@@H](CO)O1	none (no result: PAFAH2 inh, PAFAH1B3 FP inh, PAFAH1B2 inh, pPAFAH FP inh)
CCCCOC(=O)c1ccc(NC(C)=O)cc1	none
COCc1[nH]nc2c1C(c1ccccc1)N(Cc1ccccc1)C2=O (stereo not given)	none (no result: PAFAH2 inh, PAFAH1B3 FP inh, PAFAH1B2 inh, pPAFAH FP inh)
COc1cc2[nH]c(=O)n(CCCCCC(=O)N3CCN(c4ccccc4)CC3)c(=O)c2cc1OC	pPAFAH FP inh 27
O=C1OC(c2ccccc2)=N/C1=C/c1cccc(OC(=O)c2cccs2)c1	PAFAH1B2 inh 66
Cc1cccc(N2C(S)=C(C#N)C(=O)NC2c2cccs2)c1 (stereo not given)	PAFAH1B2 inh 29.9
COC(=O)[C@]12CCCCC=C1N(Cc1ccccc1)C(=O)[C@H](CC(=O)N1CCCCC1)C2	none (no result: PAFAH2 inh, PAFAH1B3 FP inh, PAFAH1B2 inh, pPAFAH FP inh)
CN(C)c1ccc(C=Nc2ccc(N(C)C)cc2)cc1	none
CC(/C=C/C=C/c1ccccc1)=N/NC(=O)CNc1ccccc1C	none
COC(=O)[C@]12C[C@H](CC(=O)NCc3ccccc3)C(=O)N(CCC3=CCCCC3)C1=C[C@H](COCc1ccccc1)O[C@@H]2C	none (no result: PAFAH2 inh, PAFAH1B3 FP inh, PAFAH1B2 inh, pPAFAH FP inh)
Cc1ccc([N+](=O)[O-])c(-c2n[nH]c(=S)n2-c2cccc(Cl)c2)c1	PAFAH1B2 inh 31
O=C(COC(=O)c1cc(-c2ccco2)nc2ccccc12)NCc1ccc2c(c1)OCO2	pPAFAH FP inh 26.4
Fc1cccc2sc(Nc3nc4c(F)cccc4s3)nc12	none
COc1ccc(C(=O)Nc2ccc(OCC(=O)N3CCOCC3)cc2)c(OC)c1OC	none
CCN(CC)CCNC(=O)c1cc2c(=O)n(C)c3ccccc3c2n1C	none
O=C(COC(=O)CCNS(=O)(=O)c1ccc(Cl)cc1)NCc1ccccc1	none (no result: PAFAH2 inh, PAFAH1B3 FP inh, PAFAH1B2 inh, pPAFAH FP inh)
CC(C)c1[nH]nc2c1C(c1ccccc1)N(c1ccccc1)C2=O (stereo not given)	none (no result: PAFAH2 inh, PAFAH1B3 FP inh, PAFAH1B2 inh, pPAFAH FP inh)
CCCCCCSC1=C(C#N)C(c2ccc(C)o2)CC(=O)N1 (stereo not given)	pPAFAH FP inh 25
Cc1ccc(C(=O)NCCc2nc3ccccc3[nH]2)cc1[N+](=O)[O-]	none
CCCC(=O)Nc1ccc(C(N)=O)cc1	none
CCCCCn1c(NC(=O)c2ccco2)c(S(=O)(=O)c2ccc(C)cc2)c2nc3ccccc3nc21	PAFAH2 inh 42, PAFAH1B3 FP inh 57, PAFAH1B2 inh 30
